Results from PubChem BioAssay (NCI).
The panel holds about 83,000 compounds, 20% with a hit somewhere; the sample as a whole holds those more often.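 Results are percent growth after 48 hours of single-concentration exposure. 100 means growth as in untreated cells, lower positive values show inhibition; negative values down to -100 show cell death.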 Unmarked numbers belong to inactive results. The source made the active and inactive calls. Rule for the calls: active = growth percent below 10; inactive = the rest.

Assays:
Experiment in all cases: NCI-60 one-dose screen, 48 h (100 = growth as untreated, 0 = no growth, -100 = all killed)
[1] = test system: NCI-H23 lung; settings: 10 µM unless noted
[2] = test system: NCI-H460 lung; settings: 10 µM unless noted
[3] = test system: RXF 393 renal; settings: 10 µM unless noted
[4] = test system: SF-295 CNS; settings: 10 µM unless noted
[5] = test system: HT29 colon; settings: 10 µM unless noted
[6] = test system: U251 CNS; settings: 10 µM unless noted
[7] = test system: SK-MEL-5 melanoma; settings: 10 µM unless noted
[8] = test system: UO-31 renal; settings: 10 µM unless noted
[9] = test system: CAKI-1 renal; settings: 10 µM unless noted
[10] = test system: A498 renal; settings: 10 µM unless noted
[11] = test system: RPMI-8226 leukemia; settings: 10 µM unless noted
[12] = test system: HS 578T breast; settings: 10 µM unless noted
[13] = test system: T-47D breast; settings: 10 µM unless noted
[14] = test system: BT-549 breast; settings: 10 µM
[15] = test system: HCT-116 colon; settings: 10 µM unless noted
[16] = test system: HCC-2998 colon; settings: 10 µM unless noted
[17] = test system: M14 melanoma; settings: 10 µM unless noted
[18] = test system: HL-60(TB) leukemia; settings: 10 µM unless noted
[19] = test system: CCRF-CEM leukemia; settings: 10 µM unless noted
[20] = test system: K-562 leukemia; settings: 10 µM unless noted

| Structure (SMILES) | growth [1] | growth [2] | growth [3] | growth [4] | growth [5] | growth [6] | growth [7] | growth [8] | growth [9] | growth [10] | growth [11] | growth [12] | growth [13] | growth [14] | growth [15] | growth [16] | growth [17] | growth [18] | growth [19] | growth [20] |
| --- | --- | --- | --- | --- | --- | --- | --- | --- | --- | --- | --- | --- | --- | --- | --- | --- | --- | --- | --- | --- |
| CNC(=O)Oc1cccc(OC)c1 | 101% | 115% | 111% | 121% | 103% | 110% | 109% | 97.5% | 86.1% | 87.8% | 109% | 109% | 108% | 103% | 103% | 105% | – | – | – | – |
| Cc1ccc2oc(=O)c3c(c2c1)OC(N)=C(C#N)C3c1ccco1 (stereo not drawn) | 98.3% | 105% | – | 98% | 108% | 109% | 101% | 77.7% | 91.3% | 105% | 100% | 93.5% | – | 98.8% | 99.9% | 109% | 99.8% | 113% | 96.4% | – |
| C1CN1c1nc(N2CC2)nc(N2CC2)n1 | 15.8% | 16.5% | 39% | 14.2% | 44.9% | 7.27% (active) | 20.1% | 1.86% (active) | 6.72% (active) | 57.9% | 29.3% | 72.3% | 26.7% | 46.1% | 42.6% | 49.7% | 25.1% | 0.901% (active) | 15.6% | 26.4% |
| CNC(C)Cc1ccccc1 (stereo not drawn) (tested in a mixture with another compound) | 99.2% | 104% | 105% | 97.7% | 107% | 89.9% | 99.6% | 82.9% | 102% | 92.5% | 90.4% | 106% | 90.5% | 109% | 100% | 101% | 103% | – | 105% | 88.9% |
| O=C(CCF)c1ccc(O)cc1 | 94% | – | 109% | 100% | 98.2% | 106% | 117% | 87% | – | – | 97.5% | – | 102% | 110% | 103% | 108% | 106% | 99.2% | 95% | 98.9% |
| O=C(O)C1[O][Sb][O]C1C(=O)O (stereo not drawn) | 110% | 108% | 116% | 123% | 104% | 102% | 86.9% | 90.7% | 118% | 116% | 99.3% | 101% | 89.3% | 84.6% | 103% | 106% | 94.5% | 91.1% | – | 89.1% |
| C[C@]12CC[C@H]3[C@@H](C[C@@H]4N=C(c5ccc(O)cc5)S[C@@]45C[C@H](O)CC[C@]35C)[C@@H]1CC[C@@H]2O | 74.7% | 41.9% | -46.3% (active) | -36.2% (active) | 19.9% | 20.1% | 72% | 9.33% (active) | 61.3% | 49.4% | -36.9% (active) | 4.16% (active) | 67.7% | 59.3% | – | 95.3% | 60.5% | 22.7% | 13.1% | 13.9% |
| COc1ccccc1N1CCN(CCc2c[nH]c3cc4c(cc23)OCO4)CC1 | 71.9% | 51.6% | 75.8% | 41% | 44.2% | 85.4% | 74.8% | 33.2% | 75.5% | 108% | 47.1% | 69.5% | 83.1% | 84.2% | 42.5% | 92.6% | 68.9% | 64.8% | 75.4% | 76.3% |
| CC(C)N=C(NC(C)C)N1CC1 | 113% | 116% | 122% | 102% | 111% | 105% | 113% | 113% | 99.3% | 116% | 121% | 107% | 111% | 114% | 111% | 103% | 128% | 104% | 116% | 124% |
| O=C(N/N=C/c1ccc(N(CCCl)CCCl)cc1)c1cc(=O)[nH]c(=O)[nH]1 | 79.7% | 39% | 95.2% | 87.2% | 101% | 98.2% | 98.9% | 71.7% | 53.2% | 93.7% | 86.7% | 105% | – | 96.8% | 90.7% | 104% | 103% | – | 66.5% | – |
| [O]=[Sn]([CH]1CCCCC1)[CH]1CCCCC1 | -93.5% (active) | -85.8% (active) | -99% (active) | -85.6% (active) | -52.8% (active) | -85.2% (active) | -98.5% (active) | -90.4% (active) | -93.5% (active) | -98% (active) | – | -19.5% (active) | -86.7% (active) | -99.3% (active) | -97.5% (active) | -98.6% (active) | -88.6% (active) | 7.49% (active) | -42.2% (active) | -8.85% (active) |
| O=C1c2ccccc2C(=O)N1[N+](=O)[O-] | 95.3% | 102% | 103% | 103% | 102% | 93.2% | 104% | 85.9% | 106% | 93.6% | 101% | 106% | – | 110% | 112% | 87.2% | 105% | 113% | 90% | 105% |
| CC1CC=CCC12C(=O)NC(=S)NC2=O (stereo not drawn) | 113% | 106% | 106% | 99% | 107% | 94.9% | 103% | 92.9% | 96.6% | 72.9% | – | 102% | 98.2% | 110% | 108% | 116% | 114% | 136% | 82.6% | 94.2% |
| Nc1c(Br)cc2c3c(cccc13)-c1ccccc1-2 | 61.7% | 88.4% | 80.2% | 74.5% | 103% | 60.1% | 84.8% | 42.4% | 57.4% | 70.5% | – | 50% | 38.6% | 91.8% | 81.4% | 80.7% | – | 82.7% | 48.8% | 38.3% |
| OB([O][Hg][c]1ccccc1)[O][Hg][c]1ccccc1 | -56.2% (active) | -21.4% (active) | -94.3% (active) | -32.1% (active) | -55.8% (active) | -82.4% (active) | -96.7% (active) | -94.1% (active) | -92.4% (active) | -31.2% (active) | -44.4% (active) | -5.59% (active) | -42.4% (active) | -91.5% (active) | -68.4% (active) | -45.5% (active) | -80.9% (active) | -53.3% (active) | – | -32.5% (active) |
| CC(=O)Nc1ccc(C=C2C(=O)NC(=O)NC2=O)cc1 | 101% | – | 118% | 104% | 109% | 103% | 115% | 84.5% | 97.5% | – | 98.3% | – | 106% | 112% | 101% | 104% | – | – | 86.1% | 104% |
| O1[As]2O[As]3O[As]1O[As](O2)O3 | 6.46% (active) | 3.94% (active) | -47.6% (active) | 4.61% (active) | -21.1% (active) | -69.2% (active) | -91.5% (active) | -7% (active) | -20.2% (active) | 2.98% (active) | 15.1% | – | 22.9% | -12.1% (active) | -10.3% (active) | 23.3% | -24.2% (active) | 1.06% (active) | 13.1% | – |
| O=C(Nc1ccc(S(=O)(=O)F)cc1)Oc1ccccc1 | 97.8% | 102% | 95.3% | 96.8% | 102% | 96.8% | 96.3% | 87% | 105% | 97.6% | 92.3% | – | 95.9% | 98.2% | 116% | 110% | – | 105% | 88.1% | 100% |
